This is an account of results in PubChem BioAssay (NCATS).

Active and inactive are the calls of the source. Calls follow the shape of the dose curve; as a rule, active = well fitted curve in the direction sought with a large enough effect; inconclusive = small, poorly fitted or top-dose-only effect, or another doubt; inactive = no such curve, though single readings can be large or run the other way.

For this test, the target named is Methanococcus maripaludis chaperonin (MmCpn) (UniProt Q6LX38). The test is described as follows: High-Throughput Screening for Modulators of Cytosolic Chaperonin Activity: MmCpn Primary Screen (AID 488978). The settings on record: Purified MmCpn ATPase activity, ADP HTRF detection, 10 min; series mostly up to 76.9 µM. The text has this: Chaperonins are key components of the cellular chaperone machinery. These large complexes consist of two stacked 7-9 membered rings, each containing a central cavity. Substrates are folded within the cavity in an ATP-dependent manner. TRiC is a complex of eight different, essential proteins. As each of the genes encoding the eight subunits is essential for cell viability and no protocol has been developed to overexpress this enzyme to high levels, several groups have turned to the archaeal homolog of TRiC from Methanococcus maripaludis (MmCpn) as a model system for the study of the type II chaperonin family.
Chain of Methanococcus maripaludis chaperonin (MmCpn) (Q6LX38 1-543): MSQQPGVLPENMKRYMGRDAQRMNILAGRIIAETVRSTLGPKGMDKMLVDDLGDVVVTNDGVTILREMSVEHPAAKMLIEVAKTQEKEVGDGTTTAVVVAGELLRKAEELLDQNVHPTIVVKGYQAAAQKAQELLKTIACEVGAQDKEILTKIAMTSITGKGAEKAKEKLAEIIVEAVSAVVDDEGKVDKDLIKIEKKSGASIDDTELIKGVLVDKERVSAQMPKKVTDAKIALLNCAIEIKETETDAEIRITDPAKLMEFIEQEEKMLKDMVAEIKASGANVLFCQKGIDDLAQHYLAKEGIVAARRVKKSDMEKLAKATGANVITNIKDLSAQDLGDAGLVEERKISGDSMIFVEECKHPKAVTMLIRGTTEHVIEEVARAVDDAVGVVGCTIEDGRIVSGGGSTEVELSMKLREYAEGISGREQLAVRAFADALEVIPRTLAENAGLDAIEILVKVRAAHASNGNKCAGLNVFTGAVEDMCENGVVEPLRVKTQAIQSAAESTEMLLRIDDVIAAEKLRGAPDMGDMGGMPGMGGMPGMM
MmCpn was kindly provided by the laboratory of Judith Frydman.
1. Dispense 1.5 ul enzyme of either TriC at 100 nM or MmCpn at 50 nM final concentration.
2. Transfer 23 nl of compound to plate, incubate 5 min at RT.
3. 1.5 ul ATP at 30 uM at final concentration dispensed into plate.
4. Incubate for 10 minutes at 37C (MmCPN), 30C (TriC).
5. 3 ul of the Cisbio ADP Transcreener HTRF detection reagent prepared according to protocol dispensed into plate.
6. Incubate for 5 minutes.
7. Read using EnVision plate reader at Excitation = 320nm and Emission = 590nm, 665nm
(In general: In TR-FRET formats the signal depends on donor and acceptor labels being close together.)
For the molecule `N.N.O=C(O)C1(C(=O)O)CCC1.[Pt+2]`, the result was inactive. `S=C(Nc1ccccc1)Nc1nccs1`: the molecule was classed as inactive. Consider `O=Nc1c(-c2c(O)[nH]c3ccccc23)[nH]c2ccccc12`, for which the result was inactive. Take `CC[N+](CC)(CC)CC`: the call was inactive. Regarding `Oc1cc2c(c(Cl)c1O)CCNCC2c1ccccc1` (centres undefined), the molecule was called inactive. As for `N#C/C(=C\c1ccc(O)c(O)c1)C(=O)Nc1ccccc1`, the result was inactive. `C[C@H](Cc1ccccc1)Nc1ncnc2c1ncn2[C@@H]1O[C@H](CO)[C@@H](O)[C@H]1O`: the result was inactive. Take `Cc1cccc(/C=C/c2ccccc2)n1`: the molecule was classed as inactive. As to `C1CCC(N=C(NC23CC4CC(CC(C4)C2)C3)N2CCOCC2)CC1`, the molecule was classed as inactive. For `Nc1c(S(=O)(=O)O)cc(Nc2ccc(Nc3nc(Cl)nc(Nc4ccc(S(=O)(=O)O)cc4)n3)c(S(=O)(=O)O)c2)c2c1C(=O)c1ccccc1C2=O`, the outcome was inactive.

In the case of `C/C=C/CC(C)C(O)C1C(=O)NC(CC)C(=O)N(C)CC(=O)N(C)C(CC(C)C)C(=O)NC(C(C)C)C(=O)N(C)C(CC(C)C)C(=O)NC(C)C(=O)NC(C)C(=O)N(C)C(CC(C)C)C(=O)N(C)C(CC(C)C)C(=O)N(C)C(C(C)C)C(=O)N1C` (centres undefined), the molecule was classed as inactive. On to `CN1C2CCCC1CC(NC(=O)c1nn(C)c3ccccc13)C2` (centres undefined), for which the call was inactive. For `O=C1c2ccccc2C(=O)c2c(NCCc3ccc(O)cc3)ccc(NCCc3ccc(O)cc3)c21` the value was “inactive”; for `CCc1ccc(/C=C2/SC(=S)NC2=O)cc1`, “inactive”.
